The values that follow come from ChEMBL document CHEMBL4513216, “Probing the Open Global Health Chemical Diversity Library for Multistage-Active Starting Points for Next-Generation Antimalarials” (ACS Infect Dis, 2020).

The structures appear in SMILES notation. The campaign covered roughly 69,000 compounds. About 8,600 (12%) showed an effect of 50% or more. Only a selection was taken, and strong results are over-represented in it overall.

For the experiment, the system named is Plasmodium berghei. Nature of the experiment: Screen against P. berghei liver stage (PbLuc), transformed with Luciferase, at 10uM. In kind it is functional, HepG2. The note with it: tested at 10 uM.
Regarding `CS(=O)(=O)c1ccc(CNC2CCCN(c3cccnn3)C2)cc1` (centres undefined), the INHIBITION came to 39.5%. For `Cn1ccnc1CN1CCN2C[C@H](Oc3cccc(F)c3)C[C@H]2C1` the value was 38.5%; for `O=C(Nc1cccnc1)c1nn(C2CCS(=O)(=O)C2)c2c1CCCC2` (centres undefined), 36.6%. As for `CN(CC1CCCCO1)S(=O)(=O)c1cccc(C(=O)N2CCOCC2)c1` (centres undefined), the figure is 1.19%; as for `COc1ccc(-c2nccc(C3CCCN3C)n2)cc1` (centres undefined), 16.5%. `CCS(=O)(=O)N(C)CCCNCc1c(C)nn(C)c1N(C)C`: the INHIBITION worked out at 19.15%. Regarding `Cc1cnc2c(c1NCc1cccnc1)c(=O)n(C)c(=O)n2C`, the INHIBITION is 71.8%. As for `Cc1cc(NC(=O)CN(c2ccccc2)C(C)C)on1`, the figure is 13%; as for `O=C(Nc1ccc(N2CCCCC2)nc1)N1CCc2sccc2C1`, -10.8%. For `O=C(c1ccc2[nH]ccc2c1)N1Cc2nc(CN3CCCC3)oc2C1` the value was 31.4%; for `CCS(=O)(=O)NC(CCSC)C(=O)Nc1ccc(F)cc1` (centres undefined), 38%; for `NC(=O)COc1ccc(CNCc2cc(F)cc(F)c2)cc1`, -28%. For `O=C(c1ccco1)N1CC[C@@H]2O[C@H](COCC3CCOCC3)CC[C@@H]21` the value was -4.99%; for `Cc1cccc(C(=O)N2CCc3c(CN(C)C)nn(C)c3C2)n1`, 38.3%; for `COCCN1CC(=O)c2sc(NC(C)C)nc2C1`, 39.7%.

For the compound `O=C(NCCO)Nc1ccc(Cl)cc1-n1cccc1`, the INHIBITION is on record as -6.91%. As for `Cc1ccc(N2CC[C@H]3OCC[C@@]3(C(=O)N3CCCO3)C2)nn1`, the figure is 25.3%; as for `O=C(c1cc(Cl)c(Br)[nH]1)N1CCN(Cc2ccco2)CC1`, 63.8%; as for `COCC1CCN(C(=O)c2cn(Cc3ccccc3F)nn2)CC1`, 14.2%. For `Cc1ncc(CN2CCCC2c2ccc(C(=O)NCc3ccoc3)s2)s1` (centres undefined) the value was 37.4%; for `Cc1cccc(CN2C[C@@H]3CN(C(=O)c4ccco4)C[C@@H]3C2=O)n1`, 23.5%; for `O=C1COC2(CCN(CC3CC3)CC2)CN1c1ccsc1`, 78.8%.

Consider `COc1cc(C2(C(=O)N3CCN(CC(C)(C)O)CC3)CC2)ccc1C`, for which the INHIBITION came out at 52.3%. For `Cc1cnc(N2CCc3cc(C(=O)O)c(N(C)C)nc3CC2)nc1` the value was 31.2%. As for `CS(=O)(=O)c1cccc(C(N)c2ccccc2)c1` (centres undefined), the figure is -19.4%; as for `O=C(C1=CCCC1)N1CCC[C@]2(C[C@@H](OCc3ccncc3)CO2)C1`, -9.67%.

For the compound `O=C(c1cccnc1N1CCOC(c2ccc(F)cc2)C1)N1CCCC1` (centres undefined), the INHIBITION is given as 45.1%. For `Cc1ccc(CS(=O)(=O)CC(=O)NCCCOC(C)C)cc1` the value was 15.6%; for `Cc1ccc(C(=O)N2CCCCC2c2[nH]ncc2S(C)(=O)=O)cn1` (centres undefined), 24.8%; for `CC(C)c1nc(C2CCCN2CCOCC2CC2)no1` (centres undefined), 12.3%.

On to `CCn1ncnc1CN1CCc2[nH]cnc2C1Cc1ccccc1` (centres undefined), for which the INHIBITION came to -56.1%. As to `CC(C)NC1CC2(CCNCC2)c2cc(F)ccc21` (centres undefined), the INHIBITION was found to be -33.1%. As for `Cn1cc(C2COC3(CCN(C(=O)c4ccsc4)CC3)C2)cn1` (centres undefined), the figure is 69.5%; as for `CC(C)N1CCC2(C=C(C(=O)NC3CC3)c3ccccc32)CC1`, -24.5%.

Turning to `CN1CCC/C1=N\S(=O)(=O)c1ccc(NC(=O)c2ccc(Cl)cc2)cc1`, the INHIBITION was determined as 15.6%. With `O=C(c1ccnnc1)N1C[C@H](Oc2ccccn2)[C@H]2OCCC[C@H]21`, the INHIBITION is recorded as -15.9%. As for `CCOCCCn1c(NC(=O)c2ccc(C)nc2)nc2ccccc21`, the figure is 37.2%.

For the compound `CCC1c2cccn2CCN1C(=O)c1ccno1` (centres undefined), the INHIBITION was -48.4%. For `CSc1nc(N)cc(N2C[C@H]3CC[C@@H](C2)N(Cc2cscn2)C3=O)n1` the value was 9.4%. As for `O=C(NCc1cn2c(n1)CN(Cc1cccnc1)CC2)C1CCC1`, the INHIBITION is recorded as 26.3%. As for `Cc1noc(C)c1-c1cc(C2CCNCC2)ccn1`, the figure is 20.8%. For `O=C1N(c2cccnc2)CCC12CCCN(Cc1cccnc1)C2` (centres undefined) the value was -52.3%. As for `O=C(c1cscn1)N1CC[C@]2(C[C@@H](OCCN3CCCC3)CO2)C1`, the figure is 43.2%; as for `O=C(CCCc1cn[nH]c1)N1C[C@@H](CN2CCOCC2)[C@@H](CO)C1`, 2.3%; as for `CN(C)c1cc(NCc2cnc3n2CCN(CC2CC2)CC3)ncn1`, 17.2%. With `CC(C)c1nc(C2CCCN2CC(=O)Nc2ccc(Cl)cn2)no1` (centres undefined), the INHIBITION stood at 54.6%. For `O=C(Cc1ccsc1)N1C[C@H]2CCC[C@@]2(COCc2ccccn2)C1` the value was 63.8%. In the case of `CN(C)C(c1ccccn1)C1CCC(CNC(=O)C2CCCC2)CC1` (centres undefined), the INHIBITION was determined as 14.6%. As for `CC(CN1CCC2(CC1)N=C(c1cccnc1)NC2=O)c1ccccc1` (centres undefined), the figure is 70.1%. As for `CCc1noc(C(C)N2CCC(N3CCCCC3)CC2)n1` (centres undefined), the figure is 44.1%. For `CC(NC(=O)Cc1ccccc1F)C(=O)N1CCS(=O)(=O)CC1` (centres undefined) the value was 49.4%; for `Cn1cc([C@@H]2CN(S(C)(=O)=O)C[C@H]2N)c2ccncc21`, -10.795%. Regarding `CC(C)CN1CCCC1c1cc[nH]n1` (centres undefined), the INHIBITION is listed as 52.7%. As for `Cc1ccc(C(=O)N2C[C@@H]3CCCO[C@@H]3[C@H](N3CCOCC3)C2)cn1`, the figure is 52.6%; as for `Cc1ccc(NC(=O)[C@H]2C[C@H](C(=O)O)CN(CC(C)C)C2)cn1`, 11.2%; as for `Cc1ccc(-c2nnn(CCN3C(=O)CCC3=O)n2)cc1`, -47.1%. As for `CCN(C)Cc1n[nH]c(=O)n1-c1ccc(C)c(C)c1`, the figure is 46.7%. As for `c1ccc(-c2nnc([C@H]3CCN(C4CCC4)C3)o2)cc1`, the figure is 46.4%; as for `CCn1cc(CNC2CCN(c3cccc(C)c3C)CC2)cn1`, -12.1%. Regarding `CN1N=C(c2nc(Cc3cccc(Br)c3)no2)CCC1=O`, the INHIBITION was 25.4%. As for `Cc1cccc(-c2nnc(C(C)NCCn3cc(C)cn3)o2)c1` (centres undefined), the figure is 17.9%; as for `c1cc(C2CCCN2CC2CC2)n[nH]1` (centres undefined), -14.2%. For `Cc1ccc(C(C)NCc2cn(CCC(N)=O)c3ccccc23)cc1C` (centres undefined), the INHIBITION stood at 27.7%.

With `COc1ccc2nc(C3CC3)cc(C(=O)NCc3noc(C)n3)c2c1`, the INHIBITION was 57.2%. As for `Cc1ccccc1CS(=O)(=O)CC(=O)NCc1ccccc1F`, the INHIBITION is -15.8%. As for `CC(NCc1cccc(C#N)c1)c1ccccn1` (centres undefined), the figure is -21%; as for `Cn1nc(CN2CCCCC2)c2c1CN(Cc1ccoc1)C2`, 11.3%.

Take `O=C(NCC(O)(c1ccco1)C1CC1)c1c(F)cccc1Cl` (centres undefined): the INHIBITION is listed as 46.7%. `Cc1cnc(N2CCc3onc(COc4cccnc4)c3C2)nc1`: the INHIBITION amounted to 32.1%. For `Cc1cc(C(=O)N2CCCC(n3cccn3)C2)c(C)n1C1CC1` (centres undefined) the value was 5.7%; for `CCOCC(=O)N1C[C@@H]2CCN(c3cnccn3)C[C@@H]2C1`, 32.1%. Take `CC(=O)c1cccc(NC(=O)N(CCO)C2CCc3ccccc32)c1` (centres undefined): the INHIBITION stood at 24.8%. For `CCN1CC(COc2ccc(OC)cc2)Oc2ccncc2S1(=O)=O` (centres undefined) the value was -10.3%; for `Cn1nc(C(=O)NCc2ccccn2)c2c1CCS(=O)(=O)C2`, -45%. As for `Cc1nc(C2CCCN(C(=O)COCCc3ccccc3)C2)no1` (centres undefined), the figure is 11.2%; as for `Cc1cccc(OCC2CCCN(C(=O)CCn3ccccc3=O)C2)c1` (centres undefined), -10.2%. For `CN(C)c1ncccc1CNS(=O)(=O)c1ccc(C(N)=O)cc1` the value was -3.2%; for `COc1ccc(Oc2ncccc2NC(=O)N2CCOC(C)C2)cc1` (centres undefined), 44.3%.

As to `COCC(C)NC(=O)CN1CCCC1` (centres undefined), the INHIBITION is recorded as -9.39%. Turning to `Cc1csc(N(C)C(=O)C(c2c(F)cccc2Cl)N(C)C)n1` (centres undefined), the INHIBITION stood at 9.04%. As to `CC(=O)N1CCCN(Cc2cc(F)cc(Br)c2)CC1`, the INHIBITION was 33.4%. As to `CC(O)c1cccc(N2CCC3(CC2)Nc2ccccc2NC3=O)n1` (centres undefined), the INHIBITION amounted to 0.705%.

Turning to `COc1ccc(COCC(=O)N2CCC(c3nncn3C)CC2)cc1`, the INHIBITION is 39.2%. As for `CC(C)NC(=O)N1CCC2(CCC(=O)N2CCN(C)C)CC1`, the figure is 60.5%; as for `OCC1CCCCN1CCn1ccnc1-c1nc2ccccc2[nH]1` (centres undefined), 38.8%; as for `CC(=O)NC[C@]1(O)CCN(C(=O)c2ccc(F)c(Cl)c2)C[C@H]1O`, 18.9%. For `Cc1nc(CN2CCCN(C(=O)c3cnccn3)CC2)cs1` the value was -16.4%; for `O=c1[nH]c(NCCO)nc2c1C1(CCCC1)Cc1ccccc1-2`, 62.3%.

For `Cc1ccc(CN2CCCC23Cc2ccccc2CNC3=O)cc1` (centres undefined), the INHIBITION is listed as 52.4%. As for `COc1ncnc(N)c1CNCCc1ccccc1`, the figure is 75.4%; as for `Cc1csc(N2CCN(CC(=O)NC3CCOCC3)CC2C)n1` (centres undefined), 45.6%; as for `Cc1nc(CN(C)C2CCN(Cc3cccc(F)c3)C2)no1` (centres undefined), 17.5%. For `COc1cccc2c(=O)n(Cc3cc(C4CC4)[nH]n3)cnc12` the value was -6.94%.

For the compound `CNCC(=O)N1CCC(c2ccnc(Nc3ccc(C)cn3)n2)C1` (centres undefined), the INHIBITION stood at 56.3%. As for `COc1ccccc1C(=O)N1CCNCC1C(N)=O` (centres undefined), the figure is 9.2%; as for `Cc1cnc(N2CCC3(CC2)CC(N(C)Cc2ccncc2)C3)nc1`, 49.1%. Consider `O=C(N[C@H]1CN[C@H]2CCCO[C@H]21)c1cscn1`, for which the INHIBITION is recorded as 1.81%. As for `COc1nonc1NCn1nc(C)cc1C`, the figure is 39.7%; as for `Cc1cc(-c2cnc(N3CCC(C(N)=O)CC3)nc2C(C)C)on1`, 77.1%. As for `CCNC(=O)c1ccc(NC(=O)N(C)Cc2cccn2C)c(C)c1`, the figure is 54.6%; as for `CN(Cc1cnc(N)nc1)C(=O)c1coc(COc2cccc(F)c2)n1`, 0.546%. For the compound `Cc1cc(OCc2cccc(F)c2)ccc1NC(=O)C(C)NC(N)=O` (centres undefined), the INHIBITION was 48.3%. For `CS(=O)(=O)CCC(=O)Nc1nccn1Cc1ccccc1Cl` the value was 53.5%; for `CN(Cc1cccs1)C1CCC[C@@H]2CN(C(N)=O)C[C@H]12` (some centres undefined), 39.3%.
